Test results reported in PubChem BioAssay AID1159580 (chemical genetic matrix, 2015).
Hit rate of the full screen: of about 5,500 compounds, about 2,000 (36%) were called active. Not shown: some 18% with an inconclusive outcome. Cut-off read from the data, not from the text of the source: active = normalized growth mostly below about 0.91 (no sharp cut-off); inconclusive = no clear call, values can overlap the other calls; inactive = mostly above about 0.92. This is one part of the list.

Assay: chemical genetic growth profiling, strain panel (AID 1159580);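 note: tested at 20 µM; growth read once vehicle control cultures reached saturation at 30 °C; 1 = growth at the plate median or of vehicle wells; lower values mean less growth of the strain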
Settings: S. cerevisiae deletion strains, growth OD
[1] = locus YHR030C, strain SLT2, active compounds read low
[2] = locus YHR079C, strain IRE1, active compounds read low
[3] = locus YJL095W, strain BCK1, active compounds read low
[4] = locus YJR066W, strain TOR1, active compounds read low
[5] = locus YLR113W, strain HOG1, active compounds read low
[6] = locus YNL183C, strain NPR1, active compounds read low
[7] = locus YOR231W, strain MKK1, active compounds read low
[8] = locus YPL256C, strain CLN2, active compounds read low

Measured: normalized growth

CCC(CO)NC(=O)C1C=C2c3cccc4c3c(cn4C)CC2N(C)C1 (stereo unspecified)
inactive: locus YAL013W, strain DEP1, active compounds read low 0.988 | locus YAL040C, strain CLN3, active compounds read low 1.08 | locus YCL061C, strain MRC1 (second series), active compounds read low 0.999 | locus YDR150W, strain NUM1, active compounds read low 1 | locus YDR363W, strain ESC2, active compounds read low 0.972 | locus YER002W, strain NOP16, active compounds read low 0.998 | locus YGR078C, strain PAC10, active compounds read low 1 | locus YGR229C, strain SMI1, active compounds read low 0.999 | locus YMR263W, strain SAP30, active compounds read low 0.994 | locus YMR307W, strain GAS1, active compounds read low 0.962 | locus YNL128W, strain TEP1, active compounds read low 1.02 | locus YNL153C, strain GIM3, active compounds read low 1 | locus YNL175C, strain NOP13, active compounds read low 0.987 | locus YNL197C, strain WHI3, active compounds read low 1.02 | locus YNL224C, strain SQS1, active compounds read low 1 | locus YNL322C, strain KRE1, active compounds read low 0.989 | locus YOR083W, strain WHI5 (second series), active compounds read low 0.988 | locus YPL055C, strain LGE1, active compounds read low 0.997 | locus YPL241C, strain CIN2, active compounds read low 1

Nc1ccc(S(=O)(=O)O)cc1
inactive: [1] 0.992 | [2] 0.987 | [3] 0.998 | [4] 0.966 | [5] 0.976 | [6] 0.939 | [7] 1.01 | [8] 0.97

CC[C@]1(O)CC2CN(CCc3c([nH]c4ccccc34)[C@@](C(=O)OC)(c3cc4c(cc3OC)N(C=O)[C@H]3[C@@](O)(C(=O)OC)[C@H](OC(C)=O)[C@]5(CC)C=CCN6CC[C@]43[C@@H]65)C2)C1 (stereo partly specified)
inactive: locus YAL021C, strain ccr4, active compounds read low 1 | locus YAL026C, strain drs2, active compounds read low 0.984 | locus YAL030W, strain snc1, active compounds read low 0.993 | locus YBL061C, strain skt5, active compounds read low 1 | locus YBR009C, strain hhf1, active compounds read low 0.988 | locus YBR023C, strain chs3, active compounds read low 0.999 | locus YBR171W, strain sec66, active compounds read low 0.978 | locus YBR231C, strain swc5, active compounds read low 1.01 | locus YBR279W, strain paf1, active compounds read low 0.989 | locus YCL011C, strain gbp2, active compounds read low 1.01 | locus YCL016C, strain dcc1, active compounds read low 1.03 | locus YCL061C, strain MRC1, active compounds read low 0.971 | locus YCL069W, strain vba3, active compounds read low 0.968 | locus YCR088W, strain abp1, active compounds read low 0.986 | locus YDL005C, strain med2, active compounds read low 0.985 | locus YDL040C, strain nat1, active compounds read low 0.988 | locus YDR001C, strain nth1, active compounds read low 1 | locus YDR069C, strain doa4, active compounds read low 0.984 | locus YDR137W, strain rgp1, active compounds read low 0.989 | locus YDR159W, strain sac3, active compounds read low 0.994 | locus YDR195W, strain ref2 0.978 | locus YDR297W, strain sur2, active compounds read low 0.982 | locus YDR334W, strain swr1, active compounds read low 0.937 | locus YDR335W, strain msn5, active compounds read low 0.977 | locus YDR392W, strain spt3, active compounds read low 0.987 | locus YEL003W, strain gim4, active compounds read low 0.972 | locus YEL037C, strain rad23, active compounds read low 0.981 | locus YEL061C, strain CIN8 (second series), active compounds read low 0.968 | locus YER015W, strain faa2, active compounds read low 0.997 | locus YER016W, strain bim1, active compounds read low 0.989 | locus YER111C, strain swi4, active compounds read low 0.989 | locus YER155C, strain BEM2 (second series), active compounds read low 0.962 | locus YFR010W, strain ubp6, active compounds read low 0.94 | locus YGL167C, strain pmr1, active compounds read low 0.972 | locus YGL173C, strain kem1, active compounds read low 0.996 | locus YGL227W, strain vid30, active compounds read low 0.985 | locus YGL240W, strain doc1, active compounds read low 0.966 | locus YGL253W, strain hxk2, active compounds read low 1.02 | locus YHR013C, strain ard1, active compounds read low 1 | locus YHR027C, strain rpn1, active compounds read low 0.992 | [1] 0.972 | [2] 0.97 | locus YHR142W, strain chs7, active compounds read low 1.04 | locus YJL092W, strain hpr5, active compounds read low 0.973 | locus YJL095W, strain BCK1 (second series), active compounds read low 0.988 | [3] 0.958 | locus YJL115W, strain asf1, active compounds read low 0.981 | locus YJL129C, strain trk1, active compounds read low 1.01 | locus YJL154C, strain vps35, active compounds read low 0.972 | locus YJL164C, strain tpk1, active compounds read low 0.986 | locus YJL166W, strain qcr8, active compounds read low 0.998 | [4] 0.939 | locus YKL160W, strain elf1, active compounds read low 1.03 | locus YKR026C, strain gcn3, active compounds read low 0.982 | locus YKR091W, strain srl3, active compounds read low 0.999 | locus YLL001W, strain dnm1, active compounds read low 1.01 | locus YLL026W, active compounds read low 0.992 | locus YLL041C, strain sdh2, active compounds read low 0.992 | locus YLR027C, strain aat2, active compounds read low 0.991 | [5] 0.936 | locus YLR221C, strain rsa3, active compounds read low 0.981 | locus YLR258W, strain gsy2, active compounds read low 0.994 | locus YLR262C, strain YPT6 (second series), active compounds read low 0.954 | locus YLR320W, strain mms22, active compounds read low 0.985 | locus YLR342W, strain FKS1, active compounds read low 0.984 | locus YLR357W, strain rsc2, active compounds read low 0.92 | locus YLR370C, strain arc18, active compounds read low 1.01 | locus YLR384C, strain iki3, active compounds read low 1.01 | locus YML120C, strain ndi1, active compounds read low 0.964 | locus YMR058W, strain fet3, active compounds read low 0.982 | locus YMR125W, strain sto1, active compounds read low 0.926 | locus YMR129W, active compounds read low 0.994 | locus YMR205C, strain PFK2, active compounds read low 1.01 | locus YMR231W, strain pep5, active compounds read low 0.986 | locus YNL071W, strain lat1, active compounds read low 0.973 | [6] 0.933 | locus YNL209W, strain ssb2, active compounds read low 1 | locus YNL248C, strain rpa49, active compounds read low 0.991 | locus YNL322C, strain KRE1 (second series), active compounds read low 0.975 | locus YNR049C, strain mso1, active compounds read low 0.975 | locus YOR001W, strain rrp6, active compounds read low 0.945 | locus YOR070C, strain gyp1, active compounds read low 0.999 | locus YOR080W, strain dia2, active compounds read low 0.996 | locus YOR083W, strain WHI5, active compounds read low 1.01 | locus YOR106W, strain vam3, active compounds read low 0.998 | [7] 0.964 | locus YOR265W, strain rbl2, active compounds read low 0.989 | locus YOR270C, strain vph1, active compounds read low 1.04 | locus YOR290C, strain snf2, active compounds read low 1.02 | locus YPL051W, strain arl3, active compounds read low 1.01 | locus YPL078C, strain atp4, active compounds read low 1.04 | locus YPL106C, strain sse1, active compounds read low 0.953 | locus YPL240C, strain hsp82, active compounds read low 0.952 | [8] 1.05
